Several values for one entry are separate records, joined by “and”; a condition that tells them apart may be missing. Equal entries are not always repeated. Results filed as inconclusive are left out. A call without a number means that no potency is given here. Activity calls are given as the source filed them. Calls come from the whole dose curve; as a rule, active = well fitted curve in the direction sought with a large enough effect; inconclusive = small, poorly fitted or top-dose-only effect, or another doubt; inactive = no such curve, though single readings can be large; an effect the other way counts as inactive or inconclusive.
Experiment: NS1 protein of Zika virus - qHTS assay to identify small molecule inhibitors in human HEK 293 cells (AID 1347053); note: nearly all actives have a fitted effect of over 55% in size
Details: HEK293 ZIKV MR766 infection, NS1 TR-FRET, 24 h; series mostly up to 46.1 µM
In short: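 Inhibition of NS1 expression was scored in HEK 293 cells given compound 1 h ahead of MR766 virus (MOI = 0.5). Following 24 h at 37 C, two anti-NS1 antibodies generated a TR-FRET signal, scaled between uninfected and infected controls.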
In the case of `O=C(NC(Cc1cc(=O)[nH]c2ccccc12)C(=O)O)c1ccc(Cl)cc1` (stereo not drawn), the Potency is reported as “inactive”. In the case of `COc1c2occc2cc2ccc(=O)oc12`, the Potency is reported as “inactive”. In the case of `CN(c1nccc(=O)[nH]1)C1CCN(c2nc3ccccc3n2Cc2ccc(F)cc2)CC1`, the Potency is reported as “inactive”. For `CCCc1cc(=O)[nH]c(=S)[nH]1`, the Potency was “inactive”. For `CN1CCC(=C2c3ccccc3CCc3sccc32)CC1`, the Potency was “inactive”. With `CNC[C@@H](O)[C@@H](O)[C@H](O)[C@H](O)CO` the Potency was “inactive”. In the case of `COC(=O)N[C@H](C(=O)N[C@@H](Cc1ccccc1)[C@@H](O)CN(Cc1ccc(-c2ccccn2)cc1)NC(=O)[C@@H](NC(=O)OC)C(C)(C)C)C(C)(C)C`, the Potency is reported as “inactive”.

Experiment: qHTS of pediatric cancer cell lines to identify multiple opportunities for drug repurposing: Primary screen for TC32 cells (AID 1347089); note: nearly all actives have a fitted effect of over 60% in size; note: potency is the fitted concentration of half-maximal effect
Details: TC32 Ewing sarcoma viability, CellTiter-Glo luminescence, 48 h; series mostly up to 45.8 µM
In short: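 Measured quantity: luminescence from CellTiter-Glo, reflecting metabolically active TC32 cells following 48 h of compound. Curves came straight from multi-point titrations, with 8 or 11 points in primary and 11 in confirmatory screening.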
In the case of `Cc1nc(-c2ccc(OCC(C)C)c(C#N)c2)sc1C(=O)O`, the Potency is reported as “inactive”. In the case of `O=C(CS(=O)Cc1ccco1)NCC=CCOc1cc(CN2CCCCC2)ccn1` (stereo not drawn), the Potency is reported as “inactive”. With `Cc1c(C(=O)NN2CCCCC2)nn(-c2ccc(Cl)cc2Cl)c1-c1ccc(Cl)cc1` the Potency was “inactive”. For `Cc1cc2c(s1)Nc1ccccc1N=C2N1CCN(C)CC1`, the Potency was “inactive”. In the case of `CCCCc1ccc2nc(NC(=O)OC)[nH]c2c1`, the Potency is reported as 117 nM (active) and 47 nM (active). For `CC(C)c1ccc2oc3nc(N)c(C(=O)O)cc3c(=O)c2c1`, the Potency was “inactive”. In the case of `COCCCOc1ccnc(CS(=O)c2nc3ccccc3[nH]2)c1C` (stereo not drawn), the Potency is reported as “inactive”. With `N=C(N=C(N)N)N1CCOCC1` the Potency was “inactive”. With `Nc1cccc2c1CN(C1CCC(=O)NC1=O)C2=O` (stereo not drawn) the Potency was “inactive”. In the case of `CN(C)[C@@H](CCOc1cccc2ccccc12)c1ccccc1`, the Potency is reported as “inactive”. For `CN(C)c1ccc2nc3ccc(=[N+](C)C)cc-3sc2c1`, the Potency was 16.5 µM (active) and 21 µM (active).
